Compounds without any hit were thinned out: in the full panel of roughly 79,000, 15% have a hit. Cut-off read from the data, not from the text of the source: active = growth inhibition above about 70%; inactive = the rest. Where a SMILES comes first, the peptide text is derived from it. [ ]: non-standard residue; d: D form. The star is where a group is joined. Cbz = O=C(OCc1ccccc1)*; Nva = CCC[CH](N)C(=O)O
How the values were obtained:
[1] = NCI Yeast Anticancer Drug Screen. Data for the rad50 strain (AID 155);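 note: 0% = growth of vehicle-only cultures of the same strain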; settings: S. cerevisiae rad50 strain growth inhibition; at 50.0 µM; stronger effect = higher value
Outline: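 Relative growth inhibition (compound vs vehicle) was measured in yeast with a defined repair-gene alteration.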

[2] = NCI Yeast Anticancer Drug Screen. Data for the mec2-1 strain (AID 157); settings: S. cerevisiae mec2-1 strain, at 50.0 µM, stronger effect = higher value
Outline: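 Compounds were applied to mec2-1 yeast cells. Their growth was then compared with that of vehicle-treated cultures to give growth inhibition.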

[3] = NCI Yeast Anticancer Drug Screen. Data for the sgs1 mgt1 strain (AID 161);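 note: 0% = growth of cultures given vehicle only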; settings: S. cerevisiae sgs1 mgt1 strain, at 50.0 µM, stronger effect = higher value
Outline: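 Yeast cells carrying a defined DNA-repair defect were exposed to test compounds. Growth inhibition was measured relative to vehicle-treated controls.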

[4] = NCI Yeast Anticancer Drug Screen. Data for the cln2 rad14 strain (AID 165);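 note: 0% = growth equal to vehicle treated cultures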; settings: S. cerevisiae cln2 rad14 strain, at 50.0 µM, stronger effect = higher value
Outline: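 Strain: cln2 rad14 yeast, altered in cell cycle control and DNA damage repair. Read-out: growth inhibition vs vehicle.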

[5] = NCI Yeast Anticancer Drug Screen. Data for the bub3 strain (AID 167); settings: S. cerevisiae bub3 mutant strain, at 50.0 µM, stronger effect = higher value
Outline: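 Screening used yeast with an engineered genetic alteration affecting cell cycle control. Compound-exposed cultures were compared with vehicle cultures, and reduced growth was taken as inhibition.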

[6] = NCI Yeast Anticancer Drug Screen. Data for the mlh1 rad18 strain (AID 175); settings: S. cerevisiae mlh1 rad18 strain growth inhibition; at 50.0 µM; stronger effect = higher value
Outline: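 A repair-deficient yeast strain is exposed to test compound, and growth is scored relative to vehicle-treated controls.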

Measured: growth inhibition

COC(=O)/C(C#N)=C/Sc1ccccc1
inactive: [1] 61.6% | [2] 33.7% | [3] 38% | [4] 7.2% | [5] 26.6% | [6] -7.7%

O=C(/C=C/C(=O)NCCc1ccccc1)NCCc1ccccc1
inactive: [1] -13.4% | [2] 0.85% | [3] 9.15% | [4] -7.45% | [5] 46.4% | [6] 17.4%

CC(C)CCCC(C)C1CCC2C3CCC4Cc5c(c6ccccc6n5C)CC4(C)C3CCC12C (stereo unspecified)
inactive: [1] -13.2% | [2] 35% | [3] -5.75% | [4] -27.8% | [5] -8.95% | [6] 21.9%

O=C(N/N=C/C1CCCCC1)C(=O)N/N=C/C1CCCCC1
inactive: [1] 4.45% | [2] 6.65% | [3] 8.55% | [4] -7.45% | [5] 28.2% | [6] -58.5%

N#C/C(=C\c1ccco1)C(N)=O
inactive: [1] -11% | [2] -7% | [3] -14.6% | [4] 5.25% | [5] 10.9% | [6] -10.7%

NC(CC1=CS(=O)(=O)c2ccc(Cl)cc21)C(=O)O (stereo unspecified)
inactive: [1] 18.4% | [2] 19.3% | [3] 4.45% | [4] -16.2% | [5] 23.8% | [6] 23.9%

Cc1cc(Cl)ccc1NC(=O)CCCC(=O)C1CCC/C1=N\NC(=O)CC#N (stereo unspecified)
inactive: [1] -33.2% | [2] 9.7% | [3] -7.25% | [4] 8.95% | [5] 5.7% | [6] -12.3%

CCN(CC)CCOC(C)=O
inactive: [1] 8.25% | [2] -15.7% | [3] -19.4% | [4] 0.7% | [5] -11.1% | [6] -26.3%

CC(Nc1ncccn1)Nc1ncccn1
inactive: [1] -6.4% | [2] 1.8% | [3] 7.75% | [4] -29.9% | [5] -1.95% | [6] -1.75%

COc1ccc(-c2cc(N)c3c(c2O)C(=O)c2c(N)ccc(O)c2C3=O)cc1
inactive: [1] 13.3% | [2] 4.75% | [3] 4.75% | [4] -23.6% | [5] -4.65% | [6] 9.25%

c1ccc(COC(c2ccccc2)(c2ccccc2)c2ccccc2)cc1
inactive: [1] -0.45% | [2] -2.2% | [3] 10.4% | [4] -8.55% | [5] -0.85% | [6] 27.9%

CCOC(Nc1ccc(Cl)cc1Cl)C(=O)c1ccccc1 (stereo unspecified)
inactive: [1] 8.65% | [2] 6.05% | [3] -2.8% | [4] 1.85% | [5] 11.8% | [6] 1.8%

CN(C)C1=Nc2ccccc2C(=S)N2CSCC12 (stereo unspecified)
inactive: [1] -29% | [2] -37.1% | [3] -16.9% | [4] -12.2% | [5] -63.8% | [6] -20.3%

CC(C)=C/C(CC(O)(C(F)(F)F)C(F)(F)F)=N\O
inactive: [1] -17.2% | [2] 4.45% | [3] -6.5% | [4] 18.4% | [5] -15.8% | [6] -13.3%

CSc1cnn(-c2ccccc2)[n+]1[O-]
inactive: [1] 3.8% | [2] -1.3% | [3] -7.15% | [4] -42.5% | [5] -1.75% | [6] -0.85%

Nc1nc(Cc2ccccc2)cc(-c2cc(Cc3ccccc3)nc(N)n2)n1
inactive: [1] 2.7% | [2] 4.7% | [3] 5.2% | [4] 1.8% | [5] -6.3% | [6] 1.7%

Cn1cc([N+](=O)[O-])cc1C(=O)Nc1cc(C(=O)Nc2ccc(S(=O)(=O)O)c3cc(S(=O)(=O)O)ccc23)n(C)c1
inactive: [1] 2.4% | [2] 21.4% | [3] 14.3% | [4] 17.4% | [5] 20.4% | [6] 11.7%

COc1ccc(C(=O)Nc2ccn(CCOC(=O)c3ccc(OC)cc3)c(=O)n2)cc1
inactive: [1] -25.9% | [2] 16.9% | [3] -3.1% | [4] -4% | [5] 2.8% | [6] -3.55%

CN(C)N=Nc1ccccc1
inactive: [1] 38.2% | [2] -14.2% | [3] 0% | [4] 15.4% | [5] -1.65% | [6] 29.2%

N#CC12CC=C(c3ccccc3)N=C1NC(c1ccccc1)=CC2 (stereo unspecified)
inactive: [1] -25.9% | [2] -35.5% | [3] -31.7% | [4] -38.4% | [5] -1.65% | [6] -34.1%

CCC(=O)Oc1cccc2ccccc12
inactive: [1] -14.4% | [2] -26.9% | [3] -14.8% | [4] -14.3% | [5] -24.9% | [6] -8.05%

Cc1ccc(NC(=O)Oc2ccc(Br)cc2Br)c(Cl)c1
inactive: [1] 21.1% | [2] 17.9% | [3] 16.7% | [4] -0.25% | [5] -6.3% | [6] 41.6%

CC(=O)OC[C@@H](OC(C)=O)[C@@H](OC(C)=O)[C@H]1OC[C@@H]2C[C@H]([C@H]1OC(C)=O)N(Cc1ccccc1)O2
inactive: [1] -18.9% | [2] -13.8% | [3] -7.75% | [4] 4.25% | [5] -9.8% | [6] -0.3%

C[C@]1(CO)CCC[C@@]2(C)C1CC[C@H]1CC3C[C@]12CC[C@]3(C)O (stereo partly specified)
inactive: [1] 47.2% | [2] 8% | [3] 41.2% | [4] 28.4% | [5] 32.6% | [6] 54.3%

Nc1nnc(-c2ccccc2)o1
inactive: [1] 9.85% | [2] -4.8% | [3] 4.05% | [4] -19.9% | [5] 4.8% | [6] 3.35%

[O-]/[N+]1=[N+](\[O-])c2ccccc2COCc2ccccc21
inactive: [1] -5.2% | [2] -12.3% | [3] -12.4% | [4] -44.5% | [5] -8.1% | [6] -14.2%

Cc1ccc(S(=O)(=O)OCC2CC=CCC2COS(=O)(=O)c2ccc(C)cc2)cc1 (stereo unspecified)
inactive: [1] 5.4% | [2] -8.2% | [3] -9.75% | [4] -15.2% | [5] 6% | [6] 28.8%

O=C(O)c1[nH]c(=O)[nH]c(=O)c1CN1CCCCC1
inactive: [1] -39.8% | [2] -21.6% | [3] -15.1% | [4] -29.9% | [5] -23.4% | [6] -0.75%

O=C(O)C(C(=O)O)C(O)c1c2ccccc2cc2ccccc12 (stereo unspecified)
inactive: [1] -10.3% | [2] 16% | [3] -4.35% | [4] -47.6% | [5] 0.6% | [6] -1.05%

CC(C)CCOC(=O)NC1c2ccccc2Oc2ccccc21
inactive: [1] -10% | [2] 3.55% | [3] 3.65% | [4] 18% | [5] 0.1% | [6] -1.3%

O=C(c1ccccc1)c1ccc(Cl)c(Cl)c1
inactive: [1] -5.3% | [2] -23.3% | [3] 2.05% | [4] -55.5% | [5] 6.65% | [6] -8.05%

CCCC(NC(=O)OCc1ccccc1)C(=O)NC(CO)C(=O)O (stereo unspecified) (Cbz-[Nva]-Ser-OH; configuration not given here)
inactive: [1] 24.6% | [2] 4.15% | [3] 9.05% | [4] 26.6% | [5] 8.25% | [6] 8.05%

Cc1cccc(NC(=O)NC2CCC(CC3CCCCC3)CC2)c1 (stereo unspecified)
inactive: [1] 16.7% | [2] 5.8% | [3] 7.2% | [4] -9.6% | [5] -1.55% | [6] 7.65%

Cc1cccc(C)c1NC(=O)CNc1ncccn1
inactive: [1] -14.3% | [2] 1% | [3] 3.7% | [4] -4.7% | [5] 19.1% | [6] 4.65%

O=C1C2=C(c3ccccc31)C(c1ccc([N+](=O)[O-])cc1)NC(=S)N2 (stereo unspecified)
inactive: [1] 5.6% | [2] 8.7% | [3] 1.8% | [4] 9.8% | [5] -3.6% | [6] 32.5%

CCCC(O)C(=O)C(CCC)N(CC)CC (stereo unspecified)
inactive: [1] 2.5% | [2] -6.85% | [3] 6.65% | [4] 18.7% | [5] 11.1% | [6] -4.9%

COc1cccc(/C=C2\C(=O)N(C(=O)c3ccc(NC(C)=O)cc3)N=C2C)c1
inactive: [1] -43.9% | [2] -25.8% | [3] -57% | [4] -17.2% | [5] -38% | [6] -40.1%

CN(c1ccccc1)S(=O)(=O)c1ccc(Cl)cc1
inactive: [1] 38% | [2] 19.1% | [3] 32.1% | [4] 11.4% | [5] 43.2% | [6] 25.9%

CC(=O)/C(=N/O)C(C)C
inactive: [1] 4.6% | [2] -3.5% | [3] 6.35% | [4] -0.35% | [5] -0.45% | [6] 2.8%

O=C(/C=C/c1ccc(Cl)cc1)c1ccncc1
inactive: [1] 33.5% | [2] 0% | [3] 11.6% | [4] 18% | [5] 16.1% | [6] 33.9%

Nc1nc(=O)n(C2OC(CO)C(O)C2Cl)cc1I (stereo unspecified)
inactive: [1] 10.4% | [2] -3.8% | [3] 1.1% | [4] -5.1% | [5] 7.8% | [6] -0.75%
